From PubChem BioAssay (NCATS)
Values joined by “and” are separate entries in the source; they are usually repeats but may differ in a detail not shown here. Equal entries are not always repeated. Inconclusive results are not listed. Active and inactive are the calls of the source. Unless noted, the call rests on the fitted dose curve; in most records, active means well fitted curve in the direction sought with a large enough effect; inconclusive means small, poorly fitted or top-dose-only effect, or another doubt; inactive means no such curve, though single readings can be large; an effect the other way counts as inactive or inconclusive.

Tests used:
[1] = molecular target: ATP-dependent 6-phosphofructokinase (Trypanosoma brucei brucei) (UniProt O15648); test: qHTS Assay to Find Inhibitors of T. brucei phosphofructokinase: hit validation (AID 492961); further: potency means the concentration at half of the fitted maximal effect
How it was run: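 Inhibition of parasite PFK is measured as reduced ADP formation, quantified via luciferase after ATP depletion. Assay used 0.1 mM ATP, 0.5 mM F6P, 1.25 nM enzyme, 45 min incubation.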

[2] = molecular target: M-phase phosphoprotein 8 (Homo sapiens) (UniProt Q99549); test: qHTS Validation Assay for Inhibitors for MPP8 Chromodomain Interactions with Methylated Histone Tails (AID 488949); further: nearly all actives have a fitted effect of over 55% in size; further: potency means the concentration at half of the fitted maximal effect
How it was run: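 MPP8 (50 nM) was pre-bound to 50 nM biotinylated H3(1-18)K9me3 peptide in PBS pH 7.4 with 0.01% Tween-20. Compounds were then added for 30 min at room temperature, and complex disruption was read by AlphaScreen with streptavidin donor and nickel-chelate acceptor beads.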

[3] = molecular target: Transient receptor potential cation channel subfamily V member 1 (Homo sapiens) (UniProt Q8NER1); test: HTS Assay for Compounds that Act as Enhancers of the Vanilloid Receptor 1 (AID 488979); further: 0% is about no effect
How it was run: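 TRPV1 cells loaded with Fluo-8 calcium dye; compound added and Ca2+ signal (ex 480/em 520 nm) followed 3 min, then capsaicin at EC20 added and read 2 more min to detect enhancement.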

[4] = molecular target: Thyrotropin-releasing hormone receptor (Homo sapiens) (UniProt P34981); test: qHTS for Small Molecule Agonists and Allosteric Enhancers of Human TRH Receptor: Validation Screen for Agonists (AID 493127;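 active means calcium activation more than 3 SD above the typical response in the agonist read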;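 further: intracellular calcium rise by fluo-8 fluorescence before TRH EC20 addition; 0% is about no effect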); conditions: TRH receptor agonist cell assay; at 2 µM; stronger effect = higher value
How it was run: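 Compound-evoked intracellular calcium release in fluo-8-loaded TRHR cells, read kinetically on FDSS (Ex 480/Em 530, 1 s/cycle) after 23 nL pintool transfer. Agonist phase preceded 10 nM TRH EC20 addition.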

[5] = molecular target: Galactokinase (Homo sapiens) (UniProt P51570); test: qHTS Validation Assay for Inhibitors of Human Galactokinase (GALK) (AID 493189); further: 0% is about no effect
How it was run: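 GALK (5 nM) with 35 uM ATP and 100 uM galactose in HEPES pH 8.0 with MgCl2, NaCl, DTT and BSA. Reaction ran 1 h at room temperature. Residual ATP read by Kinase-Glo Plus luminescence.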

[6] = Validation screen for small molecules that induce DNA re-replication in SW480 colon adenocarcinoma cells (AID 504364); further: 0% is about no effect
How it was run: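 Image-based DNA content read-out: Hoechst stain 40 min, total nuclear fluorescence intensity (ex 405 nm, em 500-530 nm) after 48 h compound exposure of 250 SW480 cells/well at 37 C, 5% CO2, versus DMSO vehicle.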

[7] = molecular target: Chromobox protein homolog 1 (Homo sapiens) (UniProt P83916); test: qHTS Validation Assay for Inhibitors of HP1-beta Chromodomain Interactions with Methylated Histone Tails (AID 488953); further: nearly all actives have a fitted effect of over 50% in size; further: potency means the concentration at half of the fitted maximal effect
How it was run: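 AlphaScreen proximity signal from streptavidin donor and nickel chelate acceptor beads (final 10 ug/mL) after 30 min dark incubation. Compounds had 30 min at room temperature with preformed complex of 50 nM HP1-beta and 50 nM b-H3(1-18)K9me3 in PBS pH 7.4 with 0.01% Tween-20.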

[8] = molecular target: Methanococcus maripaludis chaperonin (MmCpn) (UniProt Q6LX38); test: High-Throughput Screening for Modulators of Cytosolic Chaperonin Activity: MmCpn Primary Screen (AID 488978);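 further: 50 nM MmCpn enzyme hydrolysing 30 µM ATP at 37 °C; 0% is about no effect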
How it was run: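 MmCpn at 50 nM final was preincubated 5 min at RT with compound. ATP was then added at 30 uM final for 10 min at 37 C. ADP formed was detected by Transcreener HTRF (665/590 nm).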

[9] = molecular target: D(1A) dopamine receptor (Homo sapiens) (UniProt P21728); test: HTS Assay for Allosteric Agonists of the Human D1 Dopamine Receptor: Primary Screen for Agonists (AID 488981); further: 0% is about no effect
How it was run: (§1)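 Tetracycline-induced HEK293 Trex D1 cells with forced coupling to calcium, loaded with no-wash calcium dye; kinetic fluorescence read 180 s after compound addition for agonism, then a further 180 s after an EC20 dopamine challenge for potentiation.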

[10] = molecular target: D(1A) dopamine receptor (Homo sapiens) (UniProt P21728); test: HTS Assay for Allosteric Agonists of the Human D1 Dopamine Receptor: Primary Screen for Antagonists (AID 488983);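 further: calcium flux response to an EC80 dopamine challenge measured with no-wash dye; nearly all actives have a fitted effect of over 65% in size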; further: potency means the concentration at half of the fitted maximal effect
How it was run: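 Calcium-flux read-out in inducible HEK293 T-REx cells expressing D1, dye-loaded 30–90 min at room temperature. Kinetic reads: 180 s after compound (agonist phase), then 180 s after an EC80 dopamine challenge.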

[11] = Validation screen for small molecules that induce genotoxicity in human embryonic kidney (HEK293T) cells expressing luciferase-tagged ELG1 (AID 493106); further: 0% is about no effect
How it was run: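 ELG1-luciferase reporter readout (ONE-Glo, 30 min, room temperature) after 16 hr compound treatment at 37 °C of HEK293T cells at 2,000 per well. Rising luminescence flags genotoxic stress.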

[12] = molecular target: ATPase family AAA domain-containing protein 5 (Homo sapiens) (UniProt Q96QE3); test: Validation screen for small molecules that inhibit ELG1-dependent DNA repair in human embryonic kidney (HEK293T) cells expressing luciferase-tagged ELG1 (AID 493107);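 further: series mostly up to about 46 µM; on the % scale 0 is the no-effect control and ±100 the full control effect; inhibitors lower the ELG1-luciferase luminescence signal; nearly all actives have a fitted effect of over 70% in size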
How it was run: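 Luciferase read-out, ONE-Glo, 30 min at room temperature, follows 16 h co-exposure at 37 C of compound and the DNA-damaging agent 5-fluorouridine. Cells: HEK293T with ELG1-luciferase fusion, 2,000 per well, DMSO as vehicle.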

[13] = Nrf2 qHTS screen for inhibitors: Validation (AID 493153; active means well fitted inhibition curve with a large enough effect in the main read-out, with a control signal flat, not every such curve was filed as active; further: potency means the concentration at half of the fitted maximal effect); conditions: Potency: luciferase luminescence; viability change: measured here: cytotoxicity max response
How it was run: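 Concentration-response on A549 ARE_Fluc reporter cells exposed 18-24 h at 37 C, 5% CO2. Cytotoxicity read first by CellTiter-Fluor fluorescence (Ex 405/Em 525), then Nrf2 inhibition by BugLite luminescence after 15 min.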

[14] = qHTS for Inhibitors of Cell Surface uPA Generation: Validation Assay (AID 493164);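 further: RAW 264.7 macrophage cells exposed to compound for 18 h; 0% is about no effect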
How it was run: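 ATP-Lite luminescence read-out: ATP remains high when uPA activity-dependent LF translocation into the cytoplasm is blocked. RAW 264.7 cells, 18 h compound exposure at 37 C; 7-point titration, 2.45 nM to 38.3 uM final.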

[15] = molecular target: Peptidyl-prolyl cis-trans isomerase NIMA-interacting 1 (Homo sapiens) (UniProt Q13526); test: qHTS Validation Assay to Find Inhibitors of Pin1 (AID 504536; active means well fitted inhibition curve with a large enough effect in the polarisation, with a control signal flat, not every such curve was filed as active; the % refers to the polarisation;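 further: 0% = full Pin1 enzyme wells and -100% = no-enzyme wells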)
How it was run: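 Fluorescence polarization competition: compounds (titration) displace HiFluor-488-labeled Pin1-1b peptide from Pin1 (0.3 uM final) in pH 7.5 HEPES buffer with DTT, 10 min at room temperature; %Activity normalized to no-enzyme wells, curves fitted.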

[16] = molecular target: Phosphoglycerate kinase, glycosomal (Trypanosoma brucei brucei) (UniProt P07378); test: qHTS Validation Assay to Find Inhibitors of Phosphoglycerate Kinase (AID 504547);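 further: control wells lack PGK and mark full inhibition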
How it was run: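 Compounds are pinned into the substrate/PGK mixture, and GAPDH (100nM final) is added to start the reaction by producing 1,3-BPG. After 60 minutes at room temperature, Kinase-Glo Plus is added and luminescence is measured 10 minutes later.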

[17] = molecular target: D(1A) dopamine receptor (Homo sapiens) (UniProt P21728); test: HTS Assay for Allosteric Agonists of the Human D1 Dopamine Receptor: Primary Screen for Potentiators (AID 488982); further: 0% is about no effect
How it was run: as §1

[18] = molecular target: Thyrotropin receptor (Homo sapiens) (UniProt P16473); test: qHTS Assay for Antagonists of the Thyroid Stimulating Hormone Receptor (AID 488980); further: series mostly up to about 58 µM; 0% is about no effect
How it was run: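 TSHR-transfected HEK293 cells (2000/well) in HEPES-buffered HBSS with 70 uM RO 20-1724 were stimulated with 4 nM TSH (EC80, final) in the presence of compound. cAMP was measured by HTRF competition after lysis and 30 min at RT.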

Chain of Phosphoglycerate kinase, glycosomal (Trypanosoma brucei brucei) (P07378 whole entry, looked up): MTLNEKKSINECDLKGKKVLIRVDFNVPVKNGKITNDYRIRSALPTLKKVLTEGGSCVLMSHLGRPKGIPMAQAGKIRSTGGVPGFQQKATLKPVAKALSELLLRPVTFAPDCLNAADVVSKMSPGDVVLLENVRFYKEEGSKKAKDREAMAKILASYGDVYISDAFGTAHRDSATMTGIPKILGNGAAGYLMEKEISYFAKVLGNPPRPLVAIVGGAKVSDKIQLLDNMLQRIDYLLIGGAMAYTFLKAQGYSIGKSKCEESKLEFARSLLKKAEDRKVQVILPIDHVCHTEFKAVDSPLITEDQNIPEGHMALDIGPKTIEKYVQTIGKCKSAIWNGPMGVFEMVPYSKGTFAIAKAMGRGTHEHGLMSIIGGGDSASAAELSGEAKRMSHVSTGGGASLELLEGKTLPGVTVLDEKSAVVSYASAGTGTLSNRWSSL
Chain of Peptidyl-prolyl cis-trans isomerase NIMA-interacting 1 (Homo sapiens) (Q13526 whole entry, looked up): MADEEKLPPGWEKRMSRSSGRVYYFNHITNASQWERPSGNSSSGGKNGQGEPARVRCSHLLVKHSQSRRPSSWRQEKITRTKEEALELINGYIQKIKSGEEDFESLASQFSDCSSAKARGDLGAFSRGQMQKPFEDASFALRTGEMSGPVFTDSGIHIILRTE
Chain of ATP-dependent 6-phosphofructokinase (Trypanosoma brucei brucei) (O15648 whole entry, looked up): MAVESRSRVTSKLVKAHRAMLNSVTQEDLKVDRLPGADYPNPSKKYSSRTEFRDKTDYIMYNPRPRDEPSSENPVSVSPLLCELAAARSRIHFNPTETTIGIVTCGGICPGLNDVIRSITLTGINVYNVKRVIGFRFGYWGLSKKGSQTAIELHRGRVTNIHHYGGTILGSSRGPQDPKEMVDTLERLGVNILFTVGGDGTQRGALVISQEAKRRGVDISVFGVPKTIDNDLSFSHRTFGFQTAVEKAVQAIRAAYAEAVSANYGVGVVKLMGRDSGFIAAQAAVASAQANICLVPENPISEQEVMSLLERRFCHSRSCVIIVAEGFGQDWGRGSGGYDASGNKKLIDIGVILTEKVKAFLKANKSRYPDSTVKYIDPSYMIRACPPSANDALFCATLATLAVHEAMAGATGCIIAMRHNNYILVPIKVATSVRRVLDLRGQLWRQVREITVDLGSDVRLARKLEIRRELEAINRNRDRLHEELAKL
Chain of D(1A) dopamine receptor (Homo sapiens) (P21728 whole entry, looked up): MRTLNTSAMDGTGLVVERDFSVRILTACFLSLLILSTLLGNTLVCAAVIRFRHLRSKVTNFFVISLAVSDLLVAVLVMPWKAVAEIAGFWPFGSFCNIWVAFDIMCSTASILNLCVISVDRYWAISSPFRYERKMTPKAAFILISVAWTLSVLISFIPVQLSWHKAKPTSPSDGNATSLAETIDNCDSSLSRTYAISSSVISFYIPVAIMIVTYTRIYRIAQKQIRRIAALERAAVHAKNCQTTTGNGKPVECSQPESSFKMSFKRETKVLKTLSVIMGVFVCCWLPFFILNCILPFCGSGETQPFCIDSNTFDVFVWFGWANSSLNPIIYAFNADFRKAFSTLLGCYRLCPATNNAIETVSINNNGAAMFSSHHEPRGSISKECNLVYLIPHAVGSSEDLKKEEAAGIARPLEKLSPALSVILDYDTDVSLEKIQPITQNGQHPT
Chain of Transient receptor potential cation channel subfamily V member 1 (Homo sapiens) (Q8NER1 whole entry, looked up): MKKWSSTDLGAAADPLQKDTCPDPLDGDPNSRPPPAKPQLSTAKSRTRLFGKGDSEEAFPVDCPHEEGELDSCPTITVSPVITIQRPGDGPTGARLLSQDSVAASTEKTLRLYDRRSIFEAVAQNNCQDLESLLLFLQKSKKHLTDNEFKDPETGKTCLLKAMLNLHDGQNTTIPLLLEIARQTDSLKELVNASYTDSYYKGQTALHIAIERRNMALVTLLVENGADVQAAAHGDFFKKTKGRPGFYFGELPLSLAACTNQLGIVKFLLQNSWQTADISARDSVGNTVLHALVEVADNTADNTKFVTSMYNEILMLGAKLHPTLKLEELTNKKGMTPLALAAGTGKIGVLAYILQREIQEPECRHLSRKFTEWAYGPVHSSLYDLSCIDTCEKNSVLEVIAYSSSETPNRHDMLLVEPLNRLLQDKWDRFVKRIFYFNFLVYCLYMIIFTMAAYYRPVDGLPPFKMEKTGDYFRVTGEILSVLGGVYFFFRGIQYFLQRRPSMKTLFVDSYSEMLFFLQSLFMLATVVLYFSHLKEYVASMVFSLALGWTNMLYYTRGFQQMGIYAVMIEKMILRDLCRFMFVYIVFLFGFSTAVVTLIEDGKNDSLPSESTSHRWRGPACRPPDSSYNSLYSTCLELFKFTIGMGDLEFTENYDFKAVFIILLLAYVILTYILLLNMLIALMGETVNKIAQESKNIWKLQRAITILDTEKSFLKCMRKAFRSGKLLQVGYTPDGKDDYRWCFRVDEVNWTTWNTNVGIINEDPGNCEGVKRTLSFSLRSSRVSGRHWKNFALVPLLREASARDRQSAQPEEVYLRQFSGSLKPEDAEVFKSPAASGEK
Chain of Thyrotropin-releasing hormone receptor (Homo sapiens) (P34981 whole entry, looked up): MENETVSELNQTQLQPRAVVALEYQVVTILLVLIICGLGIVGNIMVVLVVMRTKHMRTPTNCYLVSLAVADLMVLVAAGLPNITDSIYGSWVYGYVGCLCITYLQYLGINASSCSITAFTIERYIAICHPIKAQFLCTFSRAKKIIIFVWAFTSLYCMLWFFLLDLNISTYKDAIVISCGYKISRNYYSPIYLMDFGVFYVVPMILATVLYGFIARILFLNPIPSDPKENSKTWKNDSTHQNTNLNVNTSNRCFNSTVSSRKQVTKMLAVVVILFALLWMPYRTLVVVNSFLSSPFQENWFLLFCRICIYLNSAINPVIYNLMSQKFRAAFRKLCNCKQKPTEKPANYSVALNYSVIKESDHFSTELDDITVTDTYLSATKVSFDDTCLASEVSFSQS
Chain of Methanococcus maripaludis chaperonin (MmCpn) (Q6LX38 1-543): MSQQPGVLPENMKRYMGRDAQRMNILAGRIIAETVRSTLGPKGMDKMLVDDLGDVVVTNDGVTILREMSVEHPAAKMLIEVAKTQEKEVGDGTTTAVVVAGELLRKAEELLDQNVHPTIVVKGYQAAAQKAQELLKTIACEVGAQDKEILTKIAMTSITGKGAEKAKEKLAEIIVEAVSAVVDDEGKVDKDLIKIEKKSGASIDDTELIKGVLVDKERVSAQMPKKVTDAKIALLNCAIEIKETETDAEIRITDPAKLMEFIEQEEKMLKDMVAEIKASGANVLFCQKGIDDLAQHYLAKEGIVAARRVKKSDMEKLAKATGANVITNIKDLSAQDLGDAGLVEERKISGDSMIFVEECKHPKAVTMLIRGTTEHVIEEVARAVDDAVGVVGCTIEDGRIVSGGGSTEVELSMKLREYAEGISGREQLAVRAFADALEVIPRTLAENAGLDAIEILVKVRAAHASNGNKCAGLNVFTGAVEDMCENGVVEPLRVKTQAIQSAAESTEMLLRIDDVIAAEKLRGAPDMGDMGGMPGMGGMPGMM
Chain of Galactokinase (Homo sapiens) (P51570 whole entry, looked up): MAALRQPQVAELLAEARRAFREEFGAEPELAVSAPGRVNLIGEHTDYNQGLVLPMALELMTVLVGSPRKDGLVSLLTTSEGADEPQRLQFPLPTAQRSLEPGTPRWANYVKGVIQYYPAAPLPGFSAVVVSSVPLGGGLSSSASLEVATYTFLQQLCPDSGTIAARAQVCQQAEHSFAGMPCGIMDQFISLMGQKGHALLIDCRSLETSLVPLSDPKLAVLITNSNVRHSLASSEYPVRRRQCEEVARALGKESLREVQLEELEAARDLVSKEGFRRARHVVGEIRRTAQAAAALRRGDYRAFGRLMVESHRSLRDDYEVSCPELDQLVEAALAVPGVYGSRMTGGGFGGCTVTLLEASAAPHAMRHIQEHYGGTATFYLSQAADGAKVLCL
Chain of Chromobox protein homolog 1 (Homo sapiens) (P83916 whole entry, looked up): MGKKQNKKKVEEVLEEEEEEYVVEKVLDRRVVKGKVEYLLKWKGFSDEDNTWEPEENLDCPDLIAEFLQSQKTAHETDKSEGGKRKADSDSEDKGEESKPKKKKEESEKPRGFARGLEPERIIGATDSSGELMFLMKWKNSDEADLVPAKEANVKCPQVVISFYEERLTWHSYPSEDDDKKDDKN
Chain of M-phase phosphoprotein 8 (Homo sapiens) (Q99549 whole entry, looked up): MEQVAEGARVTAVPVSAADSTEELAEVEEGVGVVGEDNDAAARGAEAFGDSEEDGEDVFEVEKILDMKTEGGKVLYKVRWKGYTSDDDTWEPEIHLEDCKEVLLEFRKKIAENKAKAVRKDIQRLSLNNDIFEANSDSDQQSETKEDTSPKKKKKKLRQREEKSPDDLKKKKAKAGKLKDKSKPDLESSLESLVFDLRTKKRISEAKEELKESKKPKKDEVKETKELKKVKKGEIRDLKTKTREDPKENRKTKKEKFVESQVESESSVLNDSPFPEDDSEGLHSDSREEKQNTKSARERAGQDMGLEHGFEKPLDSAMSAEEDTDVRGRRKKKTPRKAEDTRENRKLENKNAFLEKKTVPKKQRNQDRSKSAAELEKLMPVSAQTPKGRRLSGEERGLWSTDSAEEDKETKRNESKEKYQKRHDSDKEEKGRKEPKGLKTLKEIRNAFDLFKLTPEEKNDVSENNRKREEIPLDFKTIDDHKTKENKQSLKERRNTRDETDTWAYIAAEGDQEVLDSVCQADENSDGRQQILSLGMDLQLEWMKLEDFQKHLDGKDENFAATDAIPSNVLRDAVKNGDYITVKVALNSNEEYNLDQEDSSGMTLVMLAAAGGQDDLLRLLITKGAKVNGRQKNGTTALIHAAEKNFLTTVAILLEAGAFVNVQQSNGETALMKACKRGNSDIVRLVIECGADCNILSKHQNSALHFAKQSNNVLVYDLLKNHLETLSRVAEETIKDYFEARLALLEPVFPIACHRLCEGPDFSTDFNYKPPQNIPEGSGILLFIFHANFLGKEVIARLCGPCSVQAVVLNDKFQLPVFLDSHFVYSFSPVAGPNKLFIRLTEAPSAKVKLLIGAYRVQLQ

Oc1cccc[c]1[Hg][Cl]
active: Potency [1] 5.62 µM

O=C(CS(=O)C(c1ccccc1)c1ccccc1)NO (configuration not stated)
inactive: Potency [1]

CC1OC1P(=O)(O)O (configuration not stated)
inactive: Potency [2] | outcome [3] | activation [4] -2.75% | outcome [5] | Potency [6]

CCCN1CCc2cc(O)cc3c2[C@H]1Cc1ccc(O)c(O)c1-3
-6.67%: viability change [13]
inactive: outcome [8] | Potency [9] | Potency [11] | Potency [12] | Potency [13] | outcome [14] | Potency [15] | Potency [16]
active: Potency [2] 11.9 µM | Potency [7] 1.34 µM | Potency [10] 0.631 µM

COc1ccc2c(c1OC)C(=O)OC2C1c2cc3c(cc2CCN1C)OCO3 (configuration not stated)
inactive: outcome [3] | activation [4] -4.69% | outcome [5]

CCC(=O)O[C@@](Cc1ccccc1)(c1ccccc1)[C@@H](C)CN(C)C
inactive: Potency [1]

CCC1(C)CC(=O)NC(=O)C1
inactive: Potency [1]

CCCN1CCCC2Cc3[nH]ncc3CC21 (configuration not stated)
inactive: Potency [2] | outcome [3] | activation [4] -0.5% | outcome [5] | Potency [6]

CO[C@H]1CC=C2CCN3CCC4=C(CC(=O)OC4)[C@]23C1
inactive: Potency [2] | Potency [7] | outcome [8] | outcome [3] | Potency [9] | Potency [17] | Potency [10] | Potency [11] | Potency [13] | outcome [14] | outcome [5] | Potency [6] | Potency [15] | Potency [16]
-2.68%: viability change [13]

C[N+]1(C)CCC(OC(=O)C(c2ccccc2)c2ccccc2)CC1
inactive: Potency [2] | outcome [3] | outcome [18] | activation [4] 0.125% | outcome [5] | Potency [6]

O=[N+]([O-])c1ccc2nc(N3CCNCC3)ccc2c1
inactive: Potency [2] | outcome [8] | outcome [3] | Potency [9] | Potency [17] | Potency [12] | activation [4] 1.44% | outcome [14] | outcome [5] | Potency [6] | Potency [15] | Potency [16]

O=C(O)C(Cl)(Cl)Cl
inactive: Potency [1]

CCCCCCCCCC(=O)O[C@H]1CC[C@H]2[C@@H]3CCC4=CC(=O)CC[C@]4(C)[C@H]3CC[C@]12C
inactive: Potency [1]

O=S1(=O)N(CCN2CC=C(c3c[nH]c4cc(F)ccc34)CC2)c2cccc3c2N1CCC3
active: Potency [7] 39.8 µM | activation [4] 52.8% | Potency [13] 23.1 µM
inactive: outcome [8] | outcome [3] | Potency [9] | Potency [11] | outcome [14] | outcome [5] | Potency [15] | Potency [16]
-15.7%: viability change [13]

NC(N)=Nc1ccc2[nH]c3c(c2c1)C[C@@]1(O)[C@H]2Cc4ccc(O)c5c4[C@@]1(CCN2CC1CC1)[C@H]3O5
active: Potency [2] 31.6 µM and 2.12 µM | Potency [7] 28.2 µM
4.74%: viability change [13]
inactive: outcome [8] | outcome [3] | Potency [9] | Potency [17] | Potency [10] | Potency [11] | activation [4] 0.188% | Potency [13] | outcome [14] | outcome [5] | Potency [6] | Potency [15] | Potency [16]

CCCN1CCC[C@@H](c2cccc(O)c2)C1
inactive: Potency [2] | Potency [7] | outcome [8] | Potency [9] | Potency [11] | Potency [13] | Potency [15] | Potency [16]
-15.6%: viability change [13]
active: Potency [10] 11.2 µM

CCN(CC)c1ncnc2c1ncn2[C@@H]1O[C@H](COP(=O)(O)OP(=O)(O)C(Br)(Br)P(=O)(O)O)[C@@H](O)[C@H]1O
inactive: Potency [2] | outcome [3] | activation [4] 0.312% | outcome [5] | Potency [6]
